# Measured values taken from the supplement of paper PMC11741263, “Chemoproteomic Profiling of C. albicans for Characterization of Anti-fungal Kinase Inhibitors” (bioRxiv, 2025).
# Compound: Cc1[nH]nc2ccc(-c3cc(OC[C@@H](N)Cc4ccccc4)cnc3-c3ccoc3)cc12
# Experiment: MIB bead binding, log2 fold change vs DMSO (log2 ratio); higher = less competition (weaker engagement)
# Sequence of UniProt P36507 (P36507 whole entry, looked up): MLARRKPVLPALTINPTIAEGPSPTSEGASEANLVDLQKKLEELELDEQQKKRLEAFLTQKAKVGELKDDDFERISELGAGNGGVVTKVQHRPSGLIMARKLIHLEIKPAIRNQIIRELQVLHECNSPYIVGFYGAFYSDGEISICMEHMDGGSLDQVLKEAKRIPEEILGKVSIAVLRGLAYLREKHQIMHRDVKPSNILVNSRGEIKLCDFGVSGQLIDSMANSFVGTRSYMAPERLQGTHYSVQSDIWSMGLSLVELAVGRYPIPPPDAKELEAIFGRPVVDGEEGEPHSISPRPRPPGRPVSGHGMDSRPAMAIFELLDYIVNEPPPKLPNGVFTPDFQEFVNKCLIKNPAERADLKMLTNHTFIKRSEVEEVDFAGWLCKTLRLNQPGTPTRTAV
# Sequence of UniProt Q5AHG6 (Q5AHG6 whole entry): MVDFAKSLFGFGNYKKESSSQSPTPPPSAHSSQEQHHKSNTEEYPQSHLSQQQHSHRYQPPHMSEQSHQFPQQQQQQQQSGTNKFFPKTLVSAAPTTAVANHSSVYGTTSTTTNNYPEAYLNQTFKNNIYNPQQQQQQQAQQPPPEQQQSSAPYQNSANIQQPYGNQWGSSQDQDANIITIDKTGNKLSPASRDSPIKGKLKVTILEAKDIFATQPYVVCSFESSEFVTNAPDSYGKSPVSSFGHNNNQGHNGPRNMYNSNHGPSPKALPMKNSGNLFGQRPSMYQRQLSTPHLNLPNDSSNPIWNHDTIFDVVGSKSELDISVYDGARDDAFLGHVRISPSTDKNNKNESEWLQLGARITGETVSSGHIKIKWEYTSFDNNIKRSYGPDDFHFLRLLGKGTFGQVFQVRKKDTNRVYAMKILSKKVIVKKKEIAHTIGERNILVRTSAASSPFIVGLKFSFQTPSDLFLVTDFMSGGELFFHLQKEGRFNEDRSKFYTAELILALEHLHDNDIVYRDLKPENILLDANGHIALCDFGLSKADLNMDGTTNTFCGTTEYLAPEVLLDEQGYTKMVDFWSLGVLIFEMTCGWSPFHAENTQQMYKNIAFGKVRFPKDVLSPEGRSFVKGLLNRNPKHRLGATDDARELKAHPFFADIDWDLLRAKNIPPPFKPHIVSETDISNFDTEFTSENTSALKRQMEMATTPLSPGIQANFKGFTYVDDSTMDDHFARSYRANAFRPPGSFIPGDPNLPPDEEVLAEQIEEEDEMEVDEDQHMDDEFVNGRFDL
# Sequence of UniProt Q59W62 (Q59W62 whole entry): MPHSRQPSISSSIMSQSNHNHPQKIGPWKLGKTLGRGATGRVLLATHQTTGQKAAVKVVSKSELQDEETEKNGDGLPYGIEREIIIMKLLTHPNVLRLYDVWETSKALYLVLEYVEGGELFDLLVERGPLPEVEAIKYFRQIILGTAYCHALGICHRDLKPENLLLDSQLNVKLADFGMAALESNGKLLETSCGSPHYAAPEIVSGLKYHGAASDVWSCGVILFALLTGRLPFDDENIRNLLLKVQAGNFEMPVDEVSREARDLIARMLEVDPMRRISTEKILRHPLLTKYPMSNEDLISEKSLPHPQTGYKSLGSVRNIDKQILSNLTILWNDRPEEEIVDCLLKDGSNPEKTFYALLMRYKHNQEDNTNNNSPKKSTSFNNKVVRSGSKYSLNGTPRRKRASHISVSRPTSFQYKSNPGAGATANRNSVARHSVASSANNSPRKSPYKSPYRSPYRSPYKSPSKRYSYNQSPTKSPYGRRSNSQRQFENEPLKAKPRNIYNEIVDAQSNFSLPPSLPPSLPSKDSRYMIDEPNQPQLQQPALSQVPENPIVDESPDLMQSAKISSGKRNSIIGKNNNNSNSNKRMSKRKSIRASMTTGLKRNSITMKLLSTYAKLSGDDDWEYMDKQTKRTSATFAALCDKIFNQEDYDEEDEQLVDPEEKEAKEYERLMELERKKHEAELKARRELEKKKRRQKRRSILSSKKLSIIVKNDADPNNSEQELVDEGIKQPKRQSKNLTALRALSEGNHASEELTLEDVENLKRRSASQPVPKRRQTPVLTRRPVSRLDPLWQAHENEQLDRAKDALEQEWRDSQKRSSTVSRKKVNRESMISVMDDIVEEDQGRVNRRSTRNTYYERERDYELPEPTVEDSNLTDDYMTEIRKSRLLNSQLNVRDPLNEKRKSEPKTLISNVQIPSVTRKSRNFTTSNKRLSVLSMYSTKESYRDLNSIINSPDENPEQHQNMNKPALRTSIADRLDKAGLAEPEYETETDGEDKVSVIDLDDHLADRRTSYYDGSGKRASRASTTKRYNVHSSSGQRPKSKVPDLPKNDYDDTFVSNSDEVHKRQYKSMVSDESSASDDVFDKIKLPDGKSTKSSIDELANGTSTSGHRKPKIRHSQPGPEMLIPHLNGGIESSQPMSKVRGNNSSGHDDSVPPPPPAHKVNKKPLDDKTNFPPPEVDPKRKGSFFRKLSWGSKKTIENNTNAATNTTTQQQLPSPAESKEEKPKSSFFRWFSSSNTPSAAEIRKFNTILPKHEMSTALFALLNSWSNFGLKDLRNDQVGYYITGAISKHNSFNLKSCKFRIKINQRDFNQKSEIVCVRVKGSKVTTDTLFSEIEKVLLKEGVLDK
# Sequence of UniProt Q5AG71 (Q5AG71 whole entry): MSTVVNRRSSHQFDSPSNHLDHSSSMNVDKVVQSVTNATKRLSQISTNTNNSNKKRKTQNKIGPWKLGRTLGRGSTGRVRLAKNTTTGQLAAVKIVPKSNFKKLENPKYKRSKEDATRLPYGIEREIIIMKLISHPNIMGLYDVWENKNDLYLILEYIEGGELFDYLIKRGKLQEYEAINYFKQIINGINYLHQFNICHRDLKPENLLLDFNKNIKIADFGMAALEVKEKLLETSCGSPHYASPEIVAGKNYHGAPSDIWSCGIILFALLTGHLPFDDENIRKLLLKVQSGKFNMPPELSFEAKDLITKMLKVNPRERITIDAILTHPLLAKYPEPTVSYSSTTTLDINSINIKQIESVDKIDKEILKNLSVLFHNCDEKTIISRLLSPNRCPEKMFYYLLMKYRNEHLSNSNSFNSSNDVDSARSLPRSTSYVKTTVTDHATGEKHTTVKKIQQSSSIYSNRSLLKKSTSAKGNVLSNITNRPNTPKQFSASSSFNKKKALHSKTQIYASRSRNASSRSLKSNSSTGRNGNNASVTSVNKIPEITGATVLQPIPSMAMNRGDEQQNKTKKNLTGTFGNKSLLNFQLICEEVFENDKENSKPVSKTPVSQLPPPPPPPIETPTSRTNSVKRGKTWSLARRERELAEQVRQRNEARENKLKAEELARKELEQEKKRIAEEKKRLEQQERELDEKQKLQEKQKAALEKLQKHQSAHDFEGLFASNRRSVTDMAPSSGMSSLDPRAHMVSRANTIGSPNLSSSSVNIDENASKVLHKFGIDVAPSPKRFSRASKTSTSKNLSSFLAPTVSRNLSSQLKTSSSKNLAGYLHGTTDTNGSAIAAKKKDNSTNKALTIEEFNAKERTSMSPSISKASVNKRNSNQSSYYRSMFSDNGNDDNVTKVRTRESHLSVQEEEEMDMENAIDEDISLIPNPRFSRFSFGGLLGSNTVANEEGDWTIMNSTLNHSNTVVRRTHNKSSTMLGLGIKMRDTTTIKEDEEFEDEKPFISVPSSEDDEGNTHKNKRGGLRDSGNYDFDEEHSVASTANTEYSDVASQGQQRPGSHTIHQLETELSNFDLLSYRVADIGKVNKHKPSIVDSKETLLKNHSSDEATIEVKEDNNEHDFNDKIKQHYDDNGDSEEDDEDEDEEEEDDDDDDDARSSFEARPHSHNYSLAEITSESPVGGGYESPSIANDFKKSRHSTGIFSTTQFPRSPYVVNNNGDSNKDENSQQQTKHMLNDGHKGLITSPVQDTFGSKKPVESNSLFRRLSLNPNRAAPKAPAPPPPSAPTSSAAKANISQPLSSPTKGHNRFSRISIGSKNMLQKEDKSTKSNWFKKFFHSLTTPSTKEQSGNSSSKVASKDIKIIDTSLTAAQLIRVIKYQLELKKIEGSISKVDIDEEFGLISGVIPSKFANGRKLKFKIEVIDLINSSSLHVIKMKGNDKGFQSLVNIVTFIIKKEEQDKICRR
# Sequence of UniProt P43063 (P43063 whole entry): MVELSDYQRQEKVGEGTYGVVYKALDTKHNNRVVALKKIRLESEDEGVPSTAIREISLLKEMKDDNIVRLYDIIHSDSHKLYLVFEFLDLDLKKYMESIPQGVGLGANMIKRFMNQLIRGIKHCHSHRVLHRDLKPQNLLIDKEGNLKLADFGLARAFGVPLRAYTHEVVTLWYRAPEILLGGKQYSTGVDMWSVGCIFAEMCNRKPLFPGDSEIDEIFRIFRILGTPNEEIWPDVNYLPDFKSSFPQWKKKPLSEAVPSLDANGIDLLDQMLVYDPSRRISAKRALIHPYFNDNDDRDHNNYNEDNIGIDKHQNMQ
# Sequence of UniProt Q92207 (Q92207 whole entry): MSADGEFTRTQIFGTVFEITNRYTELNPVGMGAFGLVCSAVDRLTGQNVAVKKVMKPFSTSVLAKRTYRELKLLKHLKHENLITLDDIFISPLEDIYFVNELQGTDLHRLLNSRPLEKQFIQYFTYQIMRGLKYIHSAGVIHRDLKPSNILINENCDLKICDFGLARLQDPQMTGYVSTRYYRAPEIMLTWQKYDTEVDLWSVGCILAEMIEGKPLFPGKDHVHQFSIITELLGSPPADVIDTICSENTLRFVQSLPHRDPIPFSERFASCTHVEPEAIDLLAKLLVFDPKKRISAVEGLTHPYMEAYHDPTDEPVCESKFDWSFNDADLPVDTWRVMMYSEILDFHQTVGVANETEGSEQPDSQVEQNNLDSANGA
# Sequence of UniProt P50613 (P50613 whole entry, looked up): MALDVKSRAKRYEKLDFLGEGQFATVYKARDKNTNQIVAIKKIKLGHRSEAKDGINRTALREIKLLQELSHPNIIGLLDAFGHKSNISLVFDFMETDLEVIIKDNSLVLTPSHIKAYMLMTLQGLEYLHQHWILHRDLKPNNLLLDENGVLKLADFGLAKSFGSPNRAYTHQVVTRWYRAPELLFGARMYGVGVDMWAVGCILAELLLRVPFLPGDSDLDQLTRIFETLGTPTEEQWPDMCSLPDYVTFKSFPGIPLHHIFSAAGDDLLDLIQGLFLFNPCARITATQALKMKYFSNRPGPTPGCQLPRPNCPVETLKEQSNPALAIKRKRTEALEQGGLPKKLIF
Target,MIB bead binding (log2) (0.1 µM),MIB bead binding (log2) (1 µM),MIB bead binding (log2) (10 µM)
IRE1 (UniProt O75460),-0.11,0.0485,-0.0877
GIN4 (UniProt Q59W62),-0.016,-0.162,-0.625
CAALFM_C106360WA,-0.234,-0.165,
orf19.3456,-0.328,-0.791,
CDC28 (UniProt P43063),0.12,0.127,-0.931
HRK1,-0.0934,0.0301,-0.517
CMK2,0.0395,0.585,
PBS2,-0.000679,-0.0528,-0.766
PHO85 (UniProt Q9HGY5),0.238,0.232,-0.87
CDC7 (UniProt O00311),-0.0168,-0.237,
NIK1 (UniProt Q5A599),-0.731,0.254,
KIN3,0.0483,0.0107,-0.586
orf19.4144,-0.0982,-0.112,-2.63
PKH3,-0.246,-0.128,-0.466
KSP1,0.0498,-0.354,-0.384
MCK1,-0.0754,0.0618,-1.02
AKL1,-0.106,-1.01,-5.4
RTK1,0.0613,0.118,-1.04
CTK1,-0.0626,-0.159,
CKA1,-0.241,0.0806,-2.47
IKS1,-0.323,-0.0927,
YCK2,-0.488,-1.75,-3.65
CBK1 (UniProt Q5AP53),0.0978,-0.0808,-0.759
NPR1 (UniProt P16066),0.0428,-0.0888,-0.75
SNF1 (UniProt P52497),-0.272,-0.136,-1.78
CKA2,0.0997,0.026,-1.17
YPK1,-0.0854,-0.539,-1.48
SSK2,-0.564,-0.847,-2.24

Target,MIB bead binding (log2) (0.1 µM),MIB bead binding (log2) (1 µM),MIB bead binding (log2) (10 µM)
Yck22,-0.049,-0.35,-2.01
HSL1 (UniProt Q5AG71),0.351,0.197,-0.67
HOG1 (UniProt Q92207),0.146,0.244,-0.916
SHA3,-0.155,-0.569,-1.8
CEK1,-0.256,-0.317,-1.74
RIM8 (UniProt Q9UW13),-0.206,-0.122,-2.22
RCK2,-0.0134,-0.109,-0.886
TOR1,-0.226,0.207,-1.59
SAK1,0.0968,-0.223,-0.482
HST7,0.106,-0.0777,-1.68
MKK2 (UniProt P36507),0.148,-0.183,-1.11
RIO2 (UniProt Q9BVS4),-0.284,-0.263,-1.23
ENV7,-0.351,0.16,-1.89
orf19.4518,-0.0101,-0.0109,-0.0364
MKC1,-0.00282,0.0129,-1.76
TPK2,-0.0872,0.0369,-2.41
orf19.6492,-0.282,-0.0346,-3.3
HRR25,-0.165,-0.114,-1.89
orf19.4575,-0.428,-0.272,-2.61
CAK1 (UniProt P50613),-0.167,0.067,-2.18
RIM11,-0.208,-0.891,-3.89
CMK1,0.142,0.154,-0.566
POM1,-0.418,-0.345,-2.53
SCH9 (UniProt Q5AHG6),-0.2,-0.178,-1.05
YAK1,-0.229,-0.0276,-2.8
FPK1,0.0443,-0.0445,-0.41
KIN2,-0.0805,-0.118,-0.154
